The values that follow come from PubChem BioAssay (Tox21).

“And” between values parts separate entries of the source, which are not always exact repeats. Equal values may be shown once. Results filed as inconclusive are left out. The source made the active and inactive calls. Unless noted, calls follow the shape of the dose curve; as a rule, active = well fitted curve in the direction sought with a large enough effect in the repeat runs; inconclusive = weak or mixed curves; inactive = no such curve, though single readings can be large; an effect the other way counts as inactive or inconclusive.

A short description of assay [1]: A CellTox Green Cytotoxicity Assay to monitor cytotoxicity in HepG2 cells - 0 hour (AID 1224882). Also: nearly all actives have a fitted effect of over 35% in size. Put shortly:
(§1)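 Continuous culture of HepG2 cells with a membrane-impermeant DNA dye; rising fluorescence marks dead cells. Compound exposure lasted up to 40 h at 37 C, with reads every 8 h from 0 h.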

Assay [2] in a line: A CellTox Green Cytotoxicity Assay to monitor cytotoxicity in HepG2 cells - 32 hour (AID 1224883). Also: nearly all actives have a fitted effect of over 50% in size. Also: potency is read from the fitted curve at half-maximal effect. Put shortly:
as §1

Assay [3] can be described thus: A CellTox Green Cytotoxicity Assay to monitor cytotoxicity in HEK293 cells - 8 hour (AID 1224884). Also: nearly all actives have a fitted effect of over 35% in size. Also: potency is read from the fitted curve at half-maximal effect. Put shortly:
(§2)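 Each value comes from one timepoint of a single continuous run in which HEK293 cells with CellTox Green were exposed to compound for up to 40 h at 37 C, dye fluorescence rising with cell death.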

Assay [4] is described as follows: qHTS RealTime-Glo MT Cell Viability Assay in HepG2 cells - 16 hour (AID 1224885). Also: nearly all actives have a fitted effect of over 50% in size. Also: potency is read from the fitted curve at half-maximal effect. In short, it runs like this: (§3)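 Tox21 10K library screened in qHTS format on HepG2 cells carrying RealTime-Glo reagents. Compounds were added after a 5 h preincubation, and the luminescent signal from continuous culture was measured repeatedly during 40 h treatment.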
In general terms: In qHTS, concentration-response curves come from the screen itself.

Assay [5] is described as follows: qHTS RealTime-Glo MT Cell Viability Assay in HEK293 cells - 24 hour (AID 1224886). Also: nearly all actives have a fitted effect of over 50% in size. Also: potency is read from the fitted curve at half-maximal effect. Put shortly: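 Luminescence generated by NanoLuc from substrate produced by living HEK293 cells served as the viability signal. Each value reflects the reading at its stated time point during continuous 40 h compound exposure at 37 C.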
The nature of assay [6]: qHTS RealTime-Glo MT Cell Viability Assay in HEK293 cells - 8 hour (AID 1224887). Also: nearly all actives have a fitted effect of over 50% in size. Also: potency is read from the fitted curve at half-maximal effect. Put shortly:
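qHTS format; HEK293 cells with NanoLuc/prosubstrate reagent, 37 C/5% CO2 for 5 h pre-dosing; compounds 23 nL in DMSO; luminescence at each time point reflects viable cells.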

The nature of assay [7]: A CellTox Green Cytotoxicity Assay to monitor cytotoxicity in HEK293 cells - 16 hour (AID 1224888). Also: nearly all actives have a fitted effect of over 35% in size. Also: potency is read from the fitted curve at half-maximal effect. In short, it runs like this: as §2
Assay [8] in a line: qHTS RealTime-Glo MT Cell Viability Assay in HepG2 cells - 0 hour (AID 1224889). Also: nearly all actives have a fitted effect of over 50% in size. Put shortly: as §3
Assay [9] is described as follows: A CellTox Green Cytotoxicity Assay to monitor cytotoxicity in HepG2 cells - 8 hour (AID 1224890). Also: nearly all actives have a fitted effect of over 45% in size. Also: potency is read from the fitted curve at half-maximal effect. Put shortly: as §1
The nature of assay [10]: qHTS assay to identify small molecule antagonists of the estrogen receptor alpha (ER-alpha) signaling pathway using the BG1 cell line in the presence of 0.1 nM 17-beta-estradiol - cell viability counter screen (AID 1259241). Also: nearly all actives have a fitted effect of over 40% in size. Also: potency is read from the fitted curve at half-maximal effect. Put shortly: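 Cells were plated and left 24 hr, compounds in DMSO were pinned in, 17beta-estradiol was added to 0.1 nM final, and after 22 hr CellTiter-Fluor reagent was added for 30 min before fluorescence was read.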

Assay [11] is described as follows: qHTS assay to identify small molecule antagonists of the androgen receptor (AR) signaling pathway using the MDA cell line in the presence of 0.5 nM R1881 - cell viability counter screen (AID 1259242). Also: nearly all actives have a fitted effect of over 45% in size. Also: potency is read from the fitted curve at half-maximal effect. Put shortly: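 Fluorescence from CellTiter-Fluor, which reports protease activity of live cells, was read 30 min after reagent addition to MDA-kb2 cells that had been incubated 16 hr with compound and 0.5 nM R1881.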

The target of assay [12] is Androgen receptor (Homo sapiens) (UniProt P10275). The assay can be described thus: qHTS assay to identify small molecule antagonists of the androgen receptor (AR) signaling pathway using the MDA cell line in the presence of 0.5 nM R1881 (AID 1259243). Also: nearly all actives have a fitted effect of over 50% in size. Also: potency is read from the fitted curve at half-maximal effect. In short, it runs like this: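 Inhibition of R1881 (0.5 nM final) induced reporter signal was measured in human MDA-kb2 cells; note the MMTV promoter also responds to GR. Exposure lasted 16 hr at 37C.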

A short description of assay [13]: qHTS assay to identify small molecule HDAC inhibitors (AID 1259364). Also: top concentration of the series differs between compounds; nearly all actives have a fitted effect of over 45% in size. In short, it runs like this: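 Endogenous HDAC class I/II activity was measured in wild-type HCT-116 cells by HDAC-Glo luminescence after 2 h compound treatment.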
The nature of assay [14]: qHTS assay to identify small molecule HDAC inhibitors - cell viability counter screen (AID 1259365). Also: nearly all actives have a fitted effect of over 50% in size. Also: potency is read from the fitted curve at half-maximal effect. Put shortly:
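Counter screen in wild-type HCT-116 cells: compounds dissolved in DMSO are pin-transferred onto overnight-plated cells and left 2hr at 37C. ATP-based CellTiter-Glo luminescence then measures viable cells.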

A short description of assay [15]: qHTS assay to identify small molecule agonists of the sonic hedgehog signaling (Shh) pathway - cell viability counter screen (AID 1259366). Also: nearly all actives have a fitted effect of over 50% in size. Also: potency is read from the fitted curve at half-maximal effect. In short, it runs like this: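 Cells are plated at 2,000 per well and left 4hr at 37C, 5% CO2 before compound addition. After 23hr of treatment, CellTiter-Fluor reagent is added for 1hr at 37C and fluorescence is measured.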

Assay [16] is described as follows: qHTS assay to identify small molecule antagonists of the sonic hedgehog signaling (Shh) pathway - cell viability counter screen (AID 1259367). Also: nearly all actives have a fitted effect of over 55% in size. Also: potency is read from the fitted curve at half-maximal effect. In short, it runs like this: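 Using CellTiter-Fluor, viability of Gli1-Luc reporter 3T3 cells is read by fluorescence in the wells used for the Shh luciferase assay. Treatment lasts 23 hr with conditioned medium, then reagent 1 hr at 37C.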

Assay [17] is described as follows: qHTS assay to identify small molecule agonists of the sonic hedgehog signaling (Shh) pathway (AID 1259368; calls by dose curve;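 also: NIH/3T3-derived 3T3Gli1-Luc cells carrying a stable Gli1-driven firefly luciferase reporter; series mostly up to about 92 µM; nearly all actives have a fitted effect of over 15% in size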). In short, it runs like this: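 Luminescent signal was taken as a measure of Gli1-controlled luciferase expression in stably transfected NIH/3T3-derived cells that had been treated for 24 hr with compounds delivered in DMSO.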
Assay [18] in a line: qHTS assay to identify small molecule antagonists of the sonic hedgehog signaling (Shh) pathway (AID 1259369; calls by dose curve; also: nearly all actives have a fitted effect of over 45% in size; also: potency is read from the fitted curve at half-maximal effect). In short, it runs like this: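 Screening used 3T3Gli1-Luc cells at 2,000 per well, compounds delivered in DMSO, and conditioned medium as agonist stimulus; plates incubated 24hr at 37 C and 5% CO2 before a 30min luciferase step.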
The target in assay [19] is Estrogen receptor (Homo sapiens) (UniProt P03372). The assay is described as follows: qHTS assay to identify small molecule antagonists of the estrogen receptor alpha (ER-alpha) signaling pathway using the BG1 cell line in the presence of 0.1 nM 17-beta-estradiol (AID 1259244). Also: nearly all actives have a fitted effect of over 50% in size. Also: potency is read from the fitted curve at half-maximal effect. In short, it runs like this: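 Quantitative high-throughput screen in VM7Luc4E2 cells: compound plus 0.1 nM E2 (final), 22 h, 37C, 5% CO2; ONE-Glo added, 30 min room temperature, luminescence measured.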

A short description of assay [20]: qHTS assay to identify small molecule phospholipidosis (PLD) inducers (AID 1259344; active = well fitted curve in the direction sought with a large enough effect; an effect the other way counts as inactive or inconclusive). In short, it runs like this: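 Fluorescent phospholipid staining (LipidTOX Red) measured by automated microscopy in fixed HepG2 cells after 24 h treatment; nuclei counterstained with Hoechst 33342; amiodarone as reference inducer.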

Sequence of Androgen receptor (Homo sapiens) (P10275 whole entry, looked up): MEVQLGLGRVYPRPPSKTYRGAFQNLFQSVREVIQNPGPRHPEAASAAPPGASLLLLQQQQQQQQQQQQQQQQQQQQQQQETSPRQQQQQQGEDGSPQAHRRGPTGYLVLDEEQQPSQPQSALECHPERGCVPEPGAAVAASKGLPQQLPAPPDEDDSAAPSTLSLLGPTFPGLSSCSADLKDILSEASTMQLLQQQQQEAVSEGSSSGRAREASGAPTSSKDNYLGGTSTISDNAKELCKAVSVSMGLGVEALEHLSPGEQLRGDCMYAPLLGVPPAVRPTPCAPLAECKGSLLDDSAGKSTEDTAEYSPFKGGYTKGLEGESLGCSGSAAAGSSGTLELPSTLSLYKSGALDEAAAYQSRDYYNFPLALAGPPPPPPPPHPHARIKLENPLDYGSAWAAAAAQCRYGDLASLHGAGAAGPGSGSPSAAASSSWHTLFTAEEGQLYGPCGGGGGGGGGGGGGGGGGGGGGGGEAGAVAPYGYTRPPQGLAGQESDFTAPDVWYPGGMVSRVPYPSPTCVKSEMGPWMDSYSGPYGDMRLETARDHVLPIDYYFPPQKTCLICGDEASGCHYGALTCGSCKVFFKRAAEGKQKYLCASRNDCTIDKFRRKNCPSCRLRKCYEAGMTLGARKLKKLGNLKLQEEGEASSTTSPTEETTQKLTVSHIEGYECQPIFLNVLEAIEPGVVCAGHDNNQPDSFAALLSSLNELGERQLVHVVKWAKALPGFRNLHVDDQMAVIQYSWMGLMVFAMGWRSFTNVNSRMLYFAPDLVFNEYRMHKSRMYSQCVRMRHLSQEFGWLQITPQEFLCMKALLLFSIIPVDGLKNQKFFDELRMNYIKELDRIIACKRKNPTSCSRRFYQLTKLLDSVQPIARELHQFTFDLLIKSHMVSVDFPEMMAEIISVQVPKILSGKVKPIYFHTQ
Sequence of Estrogen receptor (Homo sapiens) (P03372 whole entry, looked up): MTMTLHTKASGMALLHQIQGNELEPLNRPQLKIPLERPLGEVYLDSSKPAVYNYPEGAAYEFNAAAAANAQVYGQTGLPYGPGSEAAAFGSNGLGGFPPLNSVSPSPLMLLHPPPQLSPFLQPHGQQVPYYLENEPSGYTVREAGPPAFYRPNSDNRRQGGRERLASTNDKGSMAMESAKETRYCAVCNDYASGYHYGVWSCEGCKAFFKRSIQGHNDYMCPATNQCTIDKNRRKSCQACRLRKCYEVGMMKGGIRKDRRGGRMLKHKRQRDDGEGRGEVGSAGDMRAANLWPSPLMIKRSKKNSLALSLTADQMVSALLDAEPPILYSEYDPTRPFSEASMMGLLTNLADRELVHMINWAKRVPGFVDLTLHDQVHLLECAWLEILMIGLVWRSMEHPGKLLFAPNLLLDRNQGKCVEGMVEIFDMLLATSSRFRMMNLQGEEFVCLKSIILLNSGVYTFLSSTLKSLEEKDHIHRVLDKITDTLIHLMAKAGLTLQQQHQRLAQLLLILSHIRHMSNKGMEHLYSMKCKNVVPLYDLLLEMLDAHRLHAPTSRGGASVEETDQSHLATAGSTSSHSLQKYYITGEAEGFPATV

On to `CCCC(=O)c1ccccc1`, for which the Potency entry in assay [1], in assay [2], in assay [3], in assay [4], in [5] and in assay [6] was “inactive” each time. In addition, the Potency entry in assay [7], in assay [8], in assay [9], in assay [10], in [11] and in assay [12] was “inactive” each time. Moreover, the Potency entry in [13], in assay [14], in assay [15], in [16], in assay [17] and in [18] was “inactive” throughout.
For `c1ccc2c(c1)CCCC2C1=NCCN1` (configuration not stated), the Potency entry in [1], in assay [2], in assay [3], in [4], in assay [5] and in [6] was “inactive” in each case. Further, the Potency result in assay [7], in assay [8], in assay [9], in assay [10], in [11] and in assay [19] was “inactive” each time. Moreover, the Potency result in assay [20], in assay [13], in assay [15], in assay [16] and in assay [17] was “inactive” throughout.
Consider `CO[Si](OC)(OC)c1ccccc1`, for which the Potency result in assay [1], in assay [2], in [3], in [4], in [5] and in assay [6] was “inactive” throughout. Also, the Potency result in assay [7], in assay [8], in [9], in assay [10], in assay [11] and in assay [19] was “inactive” each time. Moreover, the Potency entry in assay [13], in assay [15], in assay [16], in assay [17] and in [18] was “inactive” each time.
With `CCCCCCCCCCCCCC[P+](CCCC)(CCCC)CCCC`, the Potency entry in assay [1], in assay [8] and in [17] was “inactive” throughout. Also, the Potency in assay [2] was 19.4 µM (active) and 15.5 µM (active); in assay [3] it was 17.3 µM (active) and 21.9 µM (active); in [4], 21.8 µM (active) and 15.5 µM (active); in assay [5], 387 nM (active) and 616 nM (active); in [6], 24.4 µM (active) and 19.5 µM (active); in assay [7] it was 17.3 µM (active) and 19.5 µM (active). Moreover, the Potency was 24.4 µM (active) and 19.5 µM (active) in [9]; 60.8 µM (active) and 30.6 µM (active) in [10]; 27.1 µM (active) and 21.7 µM (active) in assay [11]; 1.08 µM (active) and 1.72 µM (active) in assay [12]; 2.71 µM (active) and 4.33 µM (active) in assay [19]; 68.2 µM (active) and 68.6 µM (active) in [14]. The Potency was 27.1 µM (active) in assay [15]; 30.5 µM (active) and 30.6 µM (active) in assay [16]; 24.2 nM (active) and 61.1 nM (active) in assay [18].
Turning to `CCC[C@H](N[C@@H](C)C(=O)N1[C@H](C(=O)O)C[C@@H]2CCCC[C@@H]21)C(=O)OCC`, the Potency result in assay [1], in [2], in assay [3], in assay [4], in assay [5] and in assay [6] was “inactive” in each case. The Potency entry in assay [7], in assay [8], in [9], in assay [10], in assay [11] and in [19] was “inactive” each time. The Potency result in assay [20], in assay [13], in assay [14], in assay [15], in assay [16] and in assay [18] was “inactive” in each case.
On to `CN1C(=O)c2ccc([N+](=O)[O-])cc2C1=O`, for which the Potency entry in assay [1], in assay [2], in [3], in [4], in assay [5] and in [6] was “inactive” each time. The Potency result in assay [7], in assay [8], in assay [9], in assay [10], in [11] and in [12] was “inactive” in each case. In addition, the Potency result in assay [19], in assay [13], in [14], in [15], in [16] and in assay [17] was “inactive” each time. In addition, the Potency result in assay [18] was “inactive”.
